According to ChEMBL document CHEMBL4513216, “Probing the Open Global Health Chemical Diversity Library for Multistage-Active Starting Points for Next-Generation Antimalarials” (ACS Infect Dis, 2020):
About 8,600 (12%) of roughly 69,000 compounds showed an effect of 50% or more. For the sample, strong results were picked, then their nearest neighbours and some compounds at random.

The compounds below were run on Plasmodium berghei (assay: Screen against P. berghei liver stage (PbLuc), transformed with Luciferase, at 10uM). Settings: tested at 10 uM.
Type: functional, HepG2

SMILES	INHIBITION [%]
C=c1ccoc1=C1NN=C(CNCC2CCCN2c2cccnn2)O1 (stereo not drawn)	18.5
Cc1nn(CCNC(=O)c2cc(C3CC3)[nH]n2)c(C)c1Cl	-28
O=C(CCn1cncn1)NCC(c1ccco1)N1CCCC1 (stereo not drawn)	-49.5
O=C(NCCNc1ncccn1)C1CC(=O)N(Cc2ccco2)C1 (stereo not drawn)	2.3
CNc1nc(C(=O)N2C[C@@H]3CCN(C)[C@@H]3C2)cs1	55
Cc1ccccc1S(=O)(=O)N1CCC(c2[nH]ncc2C)C1 (stereo not drawn)	11.1
Cc1ccc(NC2CCN(C(=O)Cc3c(C)noc3C)CC2)nn1	28.38
COc1c(NS(=O)(=O)c2ccc(F)c(C)c2)c(C)nn1C	29.6
Cc1csc(N2CCCN(C(=O)c3csc(C)n3)CC2)n1	37.9
CCOCC(=O)N1CCC(c2cc3ncccc3c(O)n2)CC1	0.301
c1ccc(-c2nnc(CNC3CCCN(c4cccnn4)C3)o2)cc1 (stereo not drawn)	-43.25
N#Cc1c(Cl)nsc1NCCCN1C(=O)COc2ccccc21	62.4
Cc1oc(-c2ccco2)nc1CNC1CCCN(c2cccnn2)C1 (stereo not drawn)	-21.55
CCc1csc(C2CCCN(C(=O)c3ccccn3)C2)n1 (stereo not drawn)	14.1
COc1ccc(C(=O)C2CCCN(c3cc(C#N)ccn3)C2)cc1F (stereo not drawn)	63
Cc1ccc(C)c(-c2csc(N)c2C#N)c1	64.7
NC(=O)CN1CCCC(C(=O)N2CCC(O)(c3ccccc3)CC2)C1 (stereo not drawn)	58.3
CCn1cc(Cl)c(C(=O)NCCCN(C)C)n1	39.1
Cc1ccc(S(=O)(=O)Nc2c(C)nn(C)c2C)cc1C	45.7
NCc1cccc(-c2cccnc2C(=O)NCCN2CCOCC2)c1	25.8
O=C1NCCO[C@H]2CN(C(=O)Cc3cccs3)CC[C@@H]12	14
CCN1CCN(S(=O)(=O)c2cc(C)c(Cl)cc2Cl)CC1	43.5

SMILES	INHIBITION [%]
CNc1ncc(CN(C)c2nccc(CCC(F)(F)F)n2)cn1	43.1
COc1ccc(C(=O)C2CCCN(Cc3ccccc3O)C2)c(OC)c1 (stereo not drawn)	-20.5
c1ccc([C@@H]2CN(Cc3cccnc3)C[C@H]2c2cc[nH]n2)cc1	27.2
NC(=O)CN1CCC(OCc2ccc(Cl)c(Cl)c2)CC1	33.1
Nc1cc(N2CCCC(CO)(Cc3ccccc3F)C2)nc(N)n1 (stereo not drawn)	75.1
CNC(=O)C1Cn2ccnc2C2(CCN(Cc3nccs3)CC2)O1 (stereo not drawn)	55.5
Cc1ccc(C(=O)NCc2ccc(N3CCCC(C(N)=O)C3)cc2)o1 (stereo not drawn)	29.7
O=C(NCc1cccc(Cl)c1)C1=NOC2(CCNC2)C1 (stereo not drawn)	21.5
CC(C)CCN1CCC2(CNS(=O)(=O)c3cccnc3O2)C1 (stereo not drawn)	67.3
CN(CCC#N)C(=O)CCOc1cccc(F)c1	-13.4
COc1ccc(OCCCNCCn2cccn2)cc1	64.7
c1cnnc(N2CCCC(NCc3nnc(-c4ccco4)o3)C2)c1 (stereo not drawn)	31.8
c1ccc(OCCCNCCn2cccn2)cc1	38.7
CC(C)CC(C)(CNC(=O)c1cnccn1)NC(=O)c1cnccn1 (stereo not drawn)	25.4
O=C(NCCn1ccnc1)N1CCN(Cc2ccco2)CC1	-37.7
Cc1ccc(-c2nnc(CNCCn3cccn3)o2)cc1	37.9
COc1ccccc1CNC(=O)Cn1nc(-c2ccc(F)cc2)oc1=O	-16.1
O[C@@H]1CN(c2nc3ccccc3s2)CC[C@H]1c1ccc2c(c1)OCO2	68.1
CC1Cc2ccccc2N1C(=O)Cn1nc(-c2cccs2)ccc1=O (stereo not drawn)	44.3
CCC(C)Sc1ncc(-c2c(C#N)c(N)nc3c2COCC3)cn1 (stereo not drawn)	29.9
CCc1cc(CN2C[C@@H]3CC[C@H]2CN(C2Cc4ccccc4C2)C3)on1	57.1
CCOCc1nc2c(c(NC(COC)c3ccccn3)n1)CCNCC2 (stereo not drawn)	8.31

SMILES	INHIBITION [%]
CC(NC(=O)NCCOc1ccc(F)c(F)c1)c1nncn1C (stereo not drawn)	0.0932
CCn1ccc2ccnc(CC3CN(C(=O)Cn4ccnc4C)C3)c21	6.26
Cc1ccc(C(=O)N2CCN(CCCSCC#N)CC2)o1	0.139
Cc1cc2nc(SCC(=O)N3CCOCC3)n(C(C)C)c(=O)c2[nH]1	47.4
CC(c1ccccc1F)N(CC(N)=O)C1CC1 (stereo not drawn)	72.1
Cc1nn(C)c2c(NCc3ccccn3)ncnc12	42.1
CNC(=O)[C@@H]1CN(C(=O)C(C)C)C[C@H]1c1ccnc(N2CCCC2)n1	21.7
CCNc1cc2c(nn1)CCN(C(=O)c1cc3nc(C)ccc3o1)C2	35.3
Cn1c(=O)n(C)c2cc(NS(=O)(=O)Cc3cccc(F)c3)ccc21	18.6
Cc1cc(C)n(C2CCCN(C(=O)CCCc3ccccn3)C2)n1 (stereo not drawn)	16.9
NC(=O)NC(=O)CNc1cccc(C(=O)c2ccccc2)c1	0.0459
Cc1cc(C(=O)NCC(F)(F)F)c2c(C3CCCN3)noc2n1 (stereo not drawn)	30.8
CN1CC[C@H]2[C@H](C[C@@H](CN3CCCC3)N2c2nccs2)C1	34.5
CCN1CCN(S(=O)(=O)c2ncn(C)c2Cl)CC1	-10.4
Cc1noc(C)c1S(=O)(=O)N1CCC(n2cccn2)CC1	-25.4
CS(=O)(=O)N1CCO[C@@H]2CN(C(=O)c3ccnnc3)C[C@@H]2C1	17.6
COCC1CN(c2ccc3c(Cl)ccnc3c2F)CCO1 (stereo not drawn)	84.2
O=C(NCc1cncc2c1CCN(C1CCOC1)C2)c1ccco1 (stereo not drawn)	0.71
CCc1nnc(CN(C)c2nccc(CCC(F)(F)F)n2)o1	59.3
Cc1nnc2n1CCN(Cc1ccc3c(c1)OCCO3)C2	33.8
COCCC1(C(=O)O)CCCN(Cc2cc3c(cc2Cl)OCO3)C1 (stereo not drawn)	58.5
O=C(c1ccc2nccn2c1)N1CCCC1c1noc(C2CC2)n1 (stereo not drawn)	52.3

SMILES	INHIBITION [%]
Cc1csc2c(C3CCCN(C(=O)CCn4ccnc4)C3)nc(C)n12 (stereo not drawn)	57.3
CCNc1cc2c(nn1)CCN(C(=O)c1cc(C)no1)C2	40
CCOCC(=O)Nc1ccc(-n2ccc(C(N)=O)n2)cc1	10.8
CCn1c(C2CCCNC2)nn(CCn2cncn2)c1=O (stereo not drawn)	-7.13
CN(Cc1ccc(F)cc1)C(=O)Cn1nc(-c2ccc(F)cc2)oc1=O	1.58
CC(C)(O)CCc1ccc(C(=O)N2CCN(CCS(C)(=O)=O)CC2)cc1	16.8
O=C(c1sccc1C1CC1)N1CCCN(c2cccnn2)CC1	15.7
Cc1ccc(CN(C)c2nccc(-c3cn(C)nc3C)n2)o1	50.7
Cc1ncc(CN(C)C2CCCN(c3cccnn3)C2)s1 (stereo not drawn)	58.3
COCC(=O)N(Cc1ccc2cc[nH]c2c1)C1CC1	10.9
COc1ccc(CCNC(=O)Cn2ncc3c2c(C)nn3C)cc1	28.4
CC(C)c1noc(CCC(=O)NCC2CC2)n1	38.5
CC1CCN(CCNC(=O)C2CCN(C(=O)C3CC3)CC2)CC1	-8.23
Cc1cnn(CC2CCCN2Cc2ncc(-c3ccc(F)cc3)o2)c1 (stereo not drawn)	2.3
CCC(=O)N1CC[C@H]2[C@H](C[C@@H](CN3CCCC3)N2c2nccs2)C1	-0.284
CC(C)n1cc(C(=O)NC2CN3CCC2CC3)c2ccccc21 (stereo not drawn)	50.8
O=C(c1ccc(S(=O)(=O)NCCc2ccccn2)cc1)N1CCCC1	30.3
Cc1nn(C)cc1-c1ccnc(N(C)Cc2ccon2)n1	49.6
NCC1CCC(c2c(C(=O)NCCO)sc3ccccc23)CC1 (stereo not drawn)	-11.4
CC(C)NC(=O)N1C[C@H](OCc2cccnc2)[C@H]2COC[C@H]21	-18.2
CC(c1ccccc1F)N(C(=O)CSCC(N)=O)C1CC1 (stereo not drawn)	35.9
COCCN(C)CC(=O)N1CCCC2(CCC(=O)N(CC3CC3)C2)C1 (stereo not drawn)	29.4

SMILES	INHIBITION [%]
O[C@@H]1CN(c2cnc3ccccc3n2)CC[C@H]1c1ccc2c(c1)OCO2	60.1
O=C(O)CN1CCC(c2ccccc2)CC1	1.03
O=C1NCC2(CCCN(C(=O)Cn3nc4ccccc4n3)CC2)O1 (stereo not drawn)	4.87
Cc1ccc(CN(C)C(=O)Cn2nc(-c3ccc(F)cc3)oc2=O)cc1	30.8
c1ccc(CN2CCOC3(CCN(c4ncccn4)CC3)C2)nc1	14.2
CCS(=O)(=O)CC(=O)N1CCCC1c1noc(C2CC2)n1 (stereo not drawn)	13.9
Cc1ccc(S(=O)(=O)N2CCN(C)c3ccncc32)cc1F	41
NC(=O)C1CCN(C(=O)NC2CCc3cc(F)ccc32)CC1 (stereo not drawn)	17
COc1ccc(C(=O)C2CCCN(Cc3ccon3)C2)c(OC)c1 (stereo not drawn)	47.7
COC1CCCOC12CCN(C(=O)NCc1ccco1)CC2 (stereo not drawn)	4.52
Cc1cc(C)c(C(=O)N[C@H](C(N)=O)c2ccccc2)c(=O)[nH]1	-31.4
CCOC(=O)[C@]12CCCN(Cc3nccs3)C[C@H]1CN(S(C)(=O)=O)C2	5.96
NCC1[C@H]2CN(Cc3cccc(Cl)c3)C[C@@H]12 (stereo partly drawn)	13.7
CN(CCOc1ccc(F)cc1)S(=O)(=O)c1cnn(C)c1	21.2
COCC(=O)N1CCc2ccc(=O)n(Cc3csc(C)n3)c2CC1	2.41
COc1cc(CNCC(O)c2ccc(F)cc2F)cc2c1OCO2 (stereo not drawn)	0.914
CCOc1cccc(CNC2CCCN(Cc3noc(C)n3)C2)c1 (stereo not drawn)	47
COCCC1(C(=O)O)CCCN(CCOCc2ccccc2)C1 (stereo not drawn)	27.9
O=C1CCc2cc(NC(=O)C3CCCN3c3nccs3)ccc2N1 (stereo not drawn)	24.3165
O=C(NCc1ccon1)N1CCC(n2ccc(C(F)(F)F)n2)CC1	1.2
